Inconclusive results are not listed. The source made the active and inactive calls. The call rests on the fitted dose curve; in most records, active means well fitted curve in the direction sought with a large enough effect; inconclusive means small, poorly fitted or top-dose-only effect, or another doubt; inactive means no such curve, though single readings can be large; an effect the other way counts as inactive or inconclusive.
Tests used:
[1] = Quantitative High-Throughput drug screen in 47 multiple myeloma cell lines against the NCATS MIPE library collection: Delta47_JCRB cell viability assay (AID 1918925; further: nearly all actives have a fitted effect of over 45% in size)
Summary of the method: (§1)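 qHTS of the MIPE 4.0 collection: 500 myeloma cells/well, 48 h drug exposure at 37C in 5% CO2, then CellTiter-Glo for 5 min at room temperature before luminescence reading.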

[2] = Quantitative High-Throughput drug screen in 47 multiple myeloma cell lines against the NCATS MIPE library collection: EJM_DSMZ cell viability assay (AID 1918926; further: nearly all actives have a fitted effect of over 30% in size)
Summary of the method: as §1

[3] = Quantitative High-Throughput drug screen in 47 multiple myeloma cell lines against the NCATS MIPE library collection: ARP1_JJKsccF8 cell viability assay (AID 1918928; further: nearly all actives have a fitted effect of over 40% in size)
Summary of the method: (§2)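 Myeloma cells at 500 per well in 1536-well format treated with MIPE 4.0 library by pin transfer for 48 h at 37C, 5% CO2. Viability from ATP luminescence (CellTiter-Glo), normalized to DMSO (100%) and media-only (0%) wells.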

[4] = Quantitative High-Throughput drug screen in 47 multiple myeloma cell lines against the NCATS MIPE library collection: Karpas620_DSMZ cell viability assay (AID 1918959); further: nearly all actives have a fitted effect of over 30% in size
Summary of the method: (§3)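 Inhibition of cell viability is measured here. Each line was plated at 500 cells per well, treated with MIPE 4.0 drugs, kept 48 hours at 37C, then assayed for ATP content by CellTiter-Glo luminescence.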

[5] = Quantitative High-Throughput drug screen in 47 multiple myeloma cell lines against the NCATS MIPE library collection: KMM1_JCRB cell viability assay (AID 1918960); further: nearly all actives have a fitted effect of over 30% in size
Summary of the method: as §2

[6] = Quantitative High-Throughput drug screen in 47 multiple myeloma cell lines against the NCATS MIPE library collection: KHM11_PLB cell viability assay (AID 1918962); further: nearly all actives have a fitted effect of over 35% in size
Summary of the method: as §3

[7] = Quantitative High-Throughput drug screen in 47 multiple myeloma cell lines against the NCATS MIPE library collection: JIM3_ECACC cell viability assay (AID 1918963; further: nearly all actives have a fitted effect of over 35% in size)
Summary of the method: as §3

[8] = Quantitative High-Throughput drug screen in 47 multiple myeloma cell lines against the NCATS MIPE library collection: INA6_PLB cell viability assay (AID 1918965; further: nearly all actives have a fitted effect of over 55% in size)
Summary of the method: as §1

[9] = Quantitative High-Throughput drug screen in 47 multiple myeloma cell lines against the NCATS MIPE library collection: JJN3_DSMZ cell viability assay (AID 1918966; further: nearly all actives have a fitted effect of over 50% in size)
Summary of the method: as §1

[10] = Quantitative High-Throughput drug screen in 47 multiple myeloma cell lines against the NCATS MIPE library collection: H1112_PLB cell viability assay (AID 1918967; further: nearly all actives have a fitted effect of over 30% in size)
Summary of the method: as §1

[11] = Quantitative High-Throughput drug screen in 47 multiple myeloma cell lines against the NCATS MIPE library collection: Karpas25_ECACC cell viability assay (AID 1918968; further: nearly all actives have a fitted effect of over 35% in size)
Summary of the method: as §1

[12] = Quantitative High-Throughput drug screen in 47 multiple myeloma cell lines against the NCATS MIPE library collection: KMS27_JCRB cell viability assay (AID 1918970); further: nearly all actives have a fitted effect of over 30% in size
Summary of the method: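 ATP-based viability (CellTiter-Glo luminescence) is measured in cells treated 48 h with approved and investigational drugs at 37 °C. Controls are DMSO-only wells for full viability and media-only wells for none.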

[13] = Quantitative High-Throughput drug screen in 47 multiple myeloma cell lines against the NCATS MIPE library collection: KMS12BM_JCRB cell viability assay (AID 1918971); further: nearly all actives have a fitted effect of over 35% in size
Summary of the method: as §3

[14] = Quantitative High-Throughput drug screen in 47 multiple myeloma cell lines against the NCATS MIPE library collection: KMS12PE_JCRB cell viability assay (AID 1918972); further: nearly all actives have a fitted effect of over 30% in size
Summary of the method: as §1

[15] = Quantitative High-Throughput drug screen in 47 multiple myeloma cell lines against the NCATS MIPE library collection: FR4_PLB cell viability assay (AID 1918924; further: nearly all actives have a fitted effect of over 35% in size)
Summary of the method: as §3

[16] = Quantitative High-Throughput drug screen in 47 multiple myeloma cell lines against the NCATS MIPE library collection: AMO1_DSMZ cell viability assay (AID 1918927; further: nearly all actives have a fitted effect of over 30% in size)
Summary of the method: as §1

[17] = Quantitative High-Throughput drug screen in 47 multiple myeloma cell lines against the NCATS MIPE library collection: ARD_JJKsccE7 cell viability assay (AID 1918929)
Summary of the method: as §1

[18] = Quantitative High-Throughput drug screen in 47 multiple myeloma cell lines against the NCATS MIPE library collection: Karpas417_ECACC cell viability assay (AID 1918961); conditions: Karpas417 myeloma viability, CellTiter-Glo ATP luminescence, 48 h; viability (% of DMSO): at 45.8 µM (top of the series)
Summary of the method: as §1

[19] = Quantitative High-Throughput drug screen in 47 multiple myeloma cell lines against the NCATS MIPE library collection: JIM1_ECACC cell viability assay (AID 1918964)
Summary of the method: as §1

Measured: Potency
Potency means the concentration at half of the fitted maximal effect.

O=C(NCCCNc1nc(Nc2cccc(NC(=O)N3CCCC3)c2)ncc1I)c1cccs1
active: [1] 4.69 µM | [2] 14.8 µM | [3] 16.6 µM | [6] 1.32 µM | [7] 5.26 µM | [8] 0.662 µM | [9] 16.6 µM | [10] 9.35 µM | [11] 5.26 µM | [13] 18.7 µM
inactive: [4] | [5] | [12] | [14]

CC[C@@H]1C(=O)N(C)c2cnc(Nc3ccc(C(=O)NC4CCN(C)CC4)cc3OC)nc2N1C1CCCC1
active: [15] 23.5 nM | [2] 3.72 µM | [16] 0.0833 µM | [3] 0.0372 µM | [17] 0.0296 µM | [5] 0.0235 µM | [18] 1.87 µM | [7] 0.0235 µM | [8] 0.0833 µM | [9] 7.43 µM | [13] 0.0235 µM | [14] 1.66 µM

Cn1c2cc(S(C)=O)sc2c2cnn(Cc3cccc(N)c3)c(=O)c21 (stereo not drawn)
inactive: [15] | [2] | [16] | [3] | [17] | [4] | [5] | [18] | [7] | [19] | [10] | [13] | [14]

CN1c2cc(O)c(N=NC(N)=O)cc2CC1S(=O)(=O)O (stereo not drawn)
inactive: [2] | [3] | [5] | [7] | [19] | [8] | [11] | [12] | [13] | [14]
active: [17] 0.0012 µM

Cn1cc(-c2ccncc2)c(-c2ccc(OCc3ccc4ccccc4n3)cc2)n1
active: [1] 2.64 µM | [2] 14.8 µM | [16] 3.32 µM | [3] 4.69 µM | [17] 6.62 µM | [4] 4.69 µM | [5] 8.33 µM | [8] 3.32 µM | [13] 18.7 µM | [14] 5.9 µM

Cc1cc(Nc2cc(N3CCN(C)CC3)nc(C=Cc3ccccc3)n2)n[nH]1
active: [1] 3.82 µM | [2] 38.2 µM | [16] 8.55 µM | [3] 4.29 µM | [17] 13.6 µM | [4] 12.1 µM | [7] 7.62 µM | [19] 4.81 µM | [8] 3.4 µM | [9] 30.3 µM | [10] 38.2 µM | [11] 8.55 µM | [12] 15.2 µM | [13] 48.1 µM

Nc1ccn([C@@H]2O[C@H](CO)[C@H](O)C2(F)F)c(=O)n1
active: [1] 0.0418 µM | [16] 0.059 µM | [3] 0.105 µM | [17] 0.296 µM | [4] 0.469 µM | [5] 0.0833 µM | [6] 5.9 µM | [7] 0.526 µM | [19] 0.105 µM | [8] 0.0526 µM | [10] 0.0187 µM | [11] 3.72 µM | [12] 0.0526 µM | [13] 0.0264 µM | [14] 0.0743 µM

O=C(C=Cc1c(C(=O)O)[nH]c2cc(Cl)cc(Cl)c12)Nc1ccccc1
inactive: [1] | [2] | [16] | [3] | [17] | [4] | [5] | [18] | [7] | [19] | [8] | [9] | [10] | [12] | [13] | [14]

COC(=O)c1ccc2c(C(=Nc3ccc(N(C)C(=O)CN4CCN(C)CC4)cc3)c3ccccc3)c(O)[nH]c2c1
active: [1] 6.62 µM | [2] 3.72 µM | [16] 4.69 µM | [5] 1.66 µM | [18] 0.187 µM | [6] 26.4 µM | [7] 6.62 µM | [19] 0.0469 µM | [8] 8.33 µM | [9] 2.35 µM | [11] 11.8 µM | [13] 16.6 µM | [14] 0.526 µM

CC[C@H](CO)Nc1nc(NCc2ccccc2)c2ncn(C(C)C)c2n1
inactive: [4] | [14]
active: [1] 16.6 µM | [2] 26.4 µM | [16] 9.35 µM | [6] 18.7 µM | [7] 26.4 µM | [19] 6.62 µM | [9] 18.7 µM | [10] 18.7 µM | [11] 20.9 µM

CCC(=C(c1ccccc1)c1ccc(OCCN(C)C)cc1)c1ccccc1
active: [1] 23.5 µM | [16] 18.7 µM | [17] 20.9 µM | [4] 23.5 µM | [5] 18.7 µM | [18] 14.8 µM | [7] 23.5 µM | [8] 16.6 µM | [11] 18.7 µM | [12] 20.9 µM | [13] 26.4 µM | [14] 13.2 µM

CC(C)(C)NC(=O)[C@H]1CN(Cc2cccnc2)CCN1C[C@@H](O)C[C@@H](Cc1ccccc1)C(=O)N[C@H]1c2ccccc2C[C@H]1O
active: [7] 5.26 µM | [8] 20.9 µM | [11] 4.18 µM
inactive: [17] | [4] | [18] | [19]
